# Most compounds without a hit are left out; they make up all but 2.1% or so of the library.
# aSyn yeast inh – qHTS of alpha-syn Inhibitors. Yeast expressing alpha-synuclein, growth rescue, BacTiter-Glo, 24 h. Potency, µM (top dose mostly 46.1 µM), for inactives: top-dose growth rescue (activation), most hits filed as activators. 0.14% of 370,000 active; further: % of control where 0% means no effect; nearly all actives have a fitted effect of over 65% in size
#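 Rescue of yeast growth: cells expressing toxic alpha-synuclein, induced in galactose at OD600 0.02, incubated with compound 24 h at 30 C. ATP luminescence quantified growth; inhibitors of toxicity appear as activators.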
# Abeta rescue – qHTS for compounds that reverse cellular toxicity of Amyloid beta (A-beta) peptide in yeast: Primary Screen. yeast expressing A-beta42, growth rescue, OD600, 48 h; response scale: 0% DMSO, 100% iron-clioquinol control. 0.063% of 410,000 active. Potency, µM (highest dose often 46.1 µM), usual class: activators. AID 1347071, 2019; further: nearly all actives have a fitted effect of over 55% in size
#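 Growth rescue measured by 600 nm absorbance after 48 h yeast culture at 30 C with compound. Values normalized between DMSO and an equimolar ferric chloride plus clioquinol control.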
# FUS suppressor – qHTS for Suppressors of FUS Proteinopathy: Primary screen using FUS-linked yeast assay | 0.24% of 390,000 active | S. cerevisiae FUS-expressing, growth rescue, OD600, 24 h | Potency, µM (top dose mostly 76.6 µM), usual class: activators | AID 1347120, 2019;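 further: plate controls were DMSO vehicle for no effect and reference control for full effect; nearly all actives have a fitted effect of over 55% in size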
#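 Cultures pregrown in 2.5% raffinose medium are shifted to minimal medium containing 2% galactose to express toxic FUS. Compounds are tested at several concentrations. After 24hr at 30C, growth is quantified at 600 nm absorbance.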
# TDP-43 yeast inh – qHTS of TDP-43 Inhibitors; TDP-43 expressing yeast growth rescue, BacTiter-Glo, 24 h; Potency, µM (doses to about 46.1 µM), without a hit: at the top dose growth rescue (activation), most hits filed as activators; 1.8% of 410,000 active; AID 652104, 2013; further: % of control where 0% means no effect; nearly all actives have a fitted effect of over 50% in size
#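 Yeast expressing TDP-43 (pregrown in raffinose, seeded at OD600=0.02 in galactose medium) exposed to compounds 24 hr at 30 deg C. Growth read by BacTiter-Glo luminescence; rescue of toxicity appears as increased signal.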
# The depositor's hits bear a star; i = inactive; ? = inconclusive; · = no result shown; ! = not active in a repeat. The call rests on the fitted dose curve; in most records, active means well fitted curve in the direction sought with a large enough effect; inconclusive means small, poorly fitted or top-dose-only effect, or another doubt; inactive means no such curve, though single readings can be large; an effect the other way counts as inactive or inconclusive. Potency means the concentration at half of the fitted maximal effect.
SMILES,aSyn yeast inh,Abeta rescue,FUS suppressor,TDP-43 yeast inh
O=C(NC1CC1)C1=C[C@@H](c2csc3ccccc23)C[C@@H](OCc2ccc(CO)cc2)O1,29%,i,?,14µM*
C[C@H](CO)N1C[C@H](C)[C@@H](CN(C)C(=O)Nc2ccc(C(F)(F)F)cc2)Oc2ccc(NC(=O)Nc3ccc(C(F)(F)F)cc3)cc2C1=O,2%,i,?,?
CCCc1nc(SCC(=O)Nc2ccccc2)c2c(=O)n(C)c(=O)n(C)c2n1,-3%,i,i,7%
Cc1cc2cc3c(cc2nc1SCC(=O)N1CCCC1)OCCO3,3%,i,i,18µM*
CC(C)CN1C(=O)[C@]2(CC(=O)N(C)C2c2ccccc2)c2cc(-n3cc(CCc4ccccc4)nn3)ccc21 (stereo partly drawn),·,·,i,·
C/C(=C\C(=S)Nc1ccccc1)Nc1ccccc1,-2%,i,i,13µM*
COc1ccccc1NS(=O)(=O)c1ccc(Br)s1,22%,i,i,11µM*
COc1ccc(/C=C/c2ccc3ccccc3n2)c(OC)c1,-36%,·,·,·
O=C(O)C1C2C=CC(CC2)C1C(=O)O (stereo not drawn),9%,?,?,20µM*
COc1ccc(NC(=O)c2cc(-c3cc(F)ccc3OC)n[nH]2)cn1,-23%,i,i,20µM*
COc1ccc(C(=O)N(C)[C@H]2C[C@H]3c4[nH]c5cccc(-c6ccccc6)c5c4CCN3C[C@H]2[C@H](C)O)cc1,·,·,i,·
COC(=O)CSc1nc(SCc2ccc(C)cc2)nc2c1CCCC2,-15%,i,i,-10%
CCCCCN1CCCCC(NC(=O)c2ccc(F)cc2)C1=O (stereo not drawn),·,·,i,·
Cc1cc(C)nc(Sc2ccc([N+](=O)[O-])cc2[N+](=O)[O-])n1,-5%,i,·,-3%
Cc1ccc(-c2noc(CN(C3CCCCC3)S(=O)(=O)c3ccc(F)cc3)n2)cc1,·,i,i,2%
CCOC(=O)[C@H]1[C@H]2COc3ccc(Cl)cc3[C@@H]2N2C(=O)c3cc(Br)ccc3NC(=O)[C@@]12C,4%,?,?,?
Cc1cc(C)n2nc(SCc3cccc(F)c3)nc2n1,0%,i,i,18µM*
CCOc1ccc(-c2[nH]ncc2-c2ccc(Cl)cc2)c(O)c1,-46%,i,i,35µM*
Cc1ccc(NC(=O)CN(C)S(=O)(=O)c2cccc3nsnc23)cc1,1%,i,i,24%
Nc1ccc2c(c1)C(=O)C(=O)c1ccccc1-2,-81%,i,i,-92%
CCCCCCCCCOC(=O)CNc1nc(C#N)nc(NCC(=O)OCCCCCCCCC)n1,0%,·,·,·
Cc1cc(F)ccc1NS(=O)(=O)c1c(C)nc2scc(C)n2c1=O,-8%,i,i,20µM*
CCOc1ccc(CNC(=O)c2ccc(Sc3ccc(Cl)cc3)c(NC(C)=O)c2)cc1,-1%,i,?,16µM*!
Nc1ccc(N2CCN(c3ccc(F)cc3)CC2)cc1,-3%,i,i,-12%
CC(C)(C)c1ccc(S(=O)(=O)N2CCC(C(=O)N3CCN(C4CCCCC4)CC3)CC2)cc1,·,·,i,·
SMILES,aSyn yeast inh,Abeta rescue,FUS suppressor,TDP-43 yeast inh
COc1ccc(-c2nc3scc(CCNS(=O)(=O)c4ccc5c(c4)OCCO5)n3n2)cc1,·,i,i,18%
CN1C(=O)c2ccccc2Sc2ccc(NC(=O)N3CCN(c4ccc(F)cc4)CC3)cc21,·,?,i,13%
Cc1cccc(C)c1NC(=O)CCCn1c(=O)c2cccn2c2ccccc21,·,i,i,10%
C[C@@H]1COC(=O)[C@H](NC(=O)OCC2c3ccccc3-c3ccccc32)C/C=C\C[C@@H](CC(=O)N(CCO)Cc2ccccc2)C(=O)N1,0%,i,i,18%
O=C1C2=C(NC(=S)NC2c2ccc(Cl)cc2)NC(c2ccc(Cl)cc2)N1c1ccc(Cl)cc1 (stereo not drawn),-31%,i,28µM*,?
Cc1nc(Sc2nnnn2-c2ccccc2)c(C#N)c(C)c1C,0%,i,i,18µM*
Cc1cc(-c2cccc([N+](=O)[O-])c2)nc2ccccc12,-2%,i,i,11µM*
Cc1ccc(C)c(N2CCN(C(=O)C3CCN(C(=O)c4cc5sccc5n4C)CC3)CC2)c1,·,i,?,13µM*
